# Laboratory results published in PubChem BioAssay (NCI).
# “And” between values parts separate entries of the source, which are not always exact repeats. Equal values may be shown once. This is part of a sample that, as a whole, favours compounds with a hit. Of some 83,000 tested, about 20% had one in any assay.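 Activity criterion: percent growth below 10, measured after cells in 96-well plates were exposed to a single compound concentration for 48 hours.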 Where a structure was tested more than once in an assay, its records may differ in their call. The source made the active and inactive calls.
# Test system: MDA-MB-468 breast
# Test: NCI-60 one-dose screen, 48 h (100 = growth as untreated, 0 = no growth, -100 = all killed)
# Details: 10 µM unless noted
row,Compound,growth
1,CN(C)c1ccc(-c2cc(-c3c[nH]c4ccccc34)nc(N)c2C#N)cc1,39.7% (inactive)
2,Fc1cc(Nc2ccc3c(OCCCN4CCOCC4)cccc3n2)ccc1Cl,28.5% (inactive)
3,NS(=O)(=O)c1ccc(Nc2nc(SCC(=O)c3ccc(Cl)cc3)nc3c2CCCC3)cc1,57.9% (inactive)
4,C=CCO[C@H]1CO[C@H]2[C@@H]1OC[C@@H]2Oc1ccc(Nc2ccnc(Nc3ccc(O[C@H]4CO[C@H]5[C@@H]4OC[C@@H]5OCC=C)c(Cl)c3)n2)cc1Cl,-84.5% (active)
5,CCOC(=O)N1CCN(c2nc(Nc3cc(C)[nH]n3)c3ccccc3n2)CC1,30.6% (inactive)
6,O=c1cc(-c2ccccc2)oc2c(O)c(O)ccc12,79.5% (inactive)
7,COc1cc(OC)c2sc(-c3ccc(-n4cncc4-c4ccc(OC)c(N)c4)cc3)nc2c1,80.6% (inactive)
8,O=C(CN1CCN(c2cc(=O)[nH]c3ccc(F)cc23)CC1)N(c1ccccc1)c1ccccc1,98.6% (inactive)
9,N/C(=N\O)c1ncc(-c2ccc(C(F)(F)F)cc2)c(NC2CCCCCC2)n1,-20.4% [100 µM] (active)
10,CCCN=C(N)c1ccc(NC(=O)c2ccc(C(=O)Nc3ccc(C(N)=NCCC)cc3)cc2)cc1,67.1% (inactive)
11,OC(c1ccccc1)c1nnc(SCc2ccccc2)n1Cc1ccccc1 (stereo not given),88.5% (inactive)
12,O=C(/C(=C\c1ccc([N+](=O)[O-])cc1)S(=O)Cc1ccc(Cl)cc1)c1ccc(Cl)cc1 (stereo not given),74% (inactive)
13,CC(=O)Oc1cc2ccccc2cc1C(C)C,98.8% (inactive)
14,COC1C[C@H](O[C@@H]2C[C@H](O[C@@H]3C[C@H](O[C@@H]4C(=O)c5c(cc6cc(O[C@H]7C[C@@H](O[C@H]8C[C@@H](O)[C@H](O)C(C)O8)[C@H](O)C(C)O7)c(C)c(O)c6c5O)C[C@H]4C(OC)C(=O)[C@@H](O)[C@@H](C)O)OC(C)[C@H]3O)OC(C)[C@@H]2O)OC(C)[C@@H]1O (stereo not given in full),-55% (active)
15,CCCCCCCCCCCCCCCCCCOc1ccccc1CC(=O)OCC[N+](C)(C)C,-38.9% (active)
16,CCOC(=O)C1=C(C)NC(SCc2cc(=O)oc3ccc(F)cc23)=N[C@@H]1c1cccc2ccccc12,113% (inactive)
17,Nc1c(C(=O)c2ccc(Cl)s2)sc2nc3c(cc12)CCCC3,69.1% (inactive)
18,COc1ccccc1CNCCN1C(=O)c2ccc3c4c(ccc(c24)C1=O)C(=O)N(CCNCc1ccccc1OC)C3=O,-92.8% (active)
19,CSC1=N/C(=C\c2cccc(OCc3ccc(Cl)cc3)c2)C(=O)N1,68.6% (inactive)
20,CCN1C(=O)N(CC)C2C1NN=c1s/c(=C\c3ccc(Br)cc3)c(=O)n12 (stereo not given),7.21% (active)
21,Cc1ccc(N=C=C(c2ccccc2)c2ccccc2)cc1,69.1% (inactive)
22,O=C(Nc1ccc(-c2nc(-c3cccc(OCCN4CCOCC4)c3)c(-c3ccnc(Br)c3)[nH]2)cc1)c1ccccc1,-6.35% (active)
23,Cc1cn(C(C=O)OC(C=O)CO)c(=O)[nH]c1=O (stereo not given),113% (inactive)
24,O=C(c1nc2ccccc2[nH]1)C1C(c2ccc([N+](=O)[O-])cc2)C2CC3CCCCC3N2[C@@]12C(=O)Nc1cc(Cl)ccc12 (stereo not given in full),-1.98% (active)
25,N#CCCCCCCCCCCC#N,112% (inactive)
26,Cc1ccc(CSC(=N)N)cc1C,104% (inactive)
27,CCN(CC)C12CCCCC1(C)C(C#N)(C#N)C(C#N)=C(N)O2 (stereo not given),93.5% (inactive)

row,Compound,growth
1,CN(C)CCOC1(Cc2ccc(Cl)cc2Cl)CCC(C(C)(C)C)CC1 (stereo not given),-77.6% (active) and -87.3% (active)
2,Cc1ccccc1-n1nnc(C(=O)Nc2ccc(-c3ccccc3)cn2)c1C,4.89% [50 µM] (active)
3,Cc1ccc(S(=O)(=O)N/N=C\c2cc(Cl)ccc2O)cc1,68.4% (inactive)
4,O[C@H]1CO[C@H]2[C@@H]1OC[C@@H]2Oc1ccc(Nc2ccnc(Nc3ccc(O[C@H]4CO[C@H]5[C@@H]4OC[C@@H]5O)c(Cl)c3)n2)cc1Cl,-7.19% (active)
5,CCOC(=O)n1cc(-c2nonc2-c2cn(C(=O)OCC)c3ccc(Br)cc23)c2ccccc21,85.9% (inactive)
6,O=C(Nc1nc(-c2ccccc2)nc2c1sc(=S)n2-c1ccccc1)C(F)(F)F,105% (inactive)
7,O=C1CSC(c2c(Cl)cccc2Cl)N1c1nc(Cl)cc(=O)[nH]1 (stereo not given),117% (inactive)
8,O=C1Nc2ccccc2/C1=C/c1c[nH]c2ccccc12,44.4% (inactive)
9,Cc1nc2ccccc2c(/C=C/c2ccc(Br)cc2)c1C(=O)/C=C/c1ccccc1,-15.5% (active)
10,COc1cc(CNCCCCCCN2C(=O)c3cccc4cccc(c34)C2=O)ccc1O,47.2% (inactive)
11,O=C(CCc1nnc2sc(-c3cc(O)c(O)c(O)c3)nn12)c1nc2ccccc2[nH]1,86.8% (inactive)
12,COc1ccc(-n2c(SCc3n[nH]c(=S)o3)nc3ccc(Cl)cc3c2=O)cc1,82.6% (inactive)
13,COc1ccc(CCN2COc3c([C@@H](C)CCC=C(C)C)ccc(C)c3C2)cc1OC,26.8% (inactive)
14,COC(=O)c1nc(N)nc(C(=O)OC)c1C(=O)c1ccc(OC)cc1,98.1% (inactive) and 47.2% (inactive)
15,CCN(CC)c1ccc(/C=N/NC(=O)c2ccc(Nc3ccnc(C(F)(F)F)c3)cc2)c(O)c1,8.37% (active)
16,COc1ncc(F)c(OC)n1,98.7% (inactive)
17,COC1CCN(Cc2ccc3c(NNC(=O)c4cnccn4)nc4cc(F)ccc4n23)C1 (stereo not given),-32.1% (active)
18,Clc1ccc(-c2n[nH]c3c2Cc2ccccc2-3)cc1Cl,75.3% (inactive)
19,CCOC(=O)c1cnc2ccc(Cl)cc2c1NCCCN(C)C,-31.3% (active)
20,O=C(/C=C/C12c3ccccc3C(c3ccccc31)C1C(=O)NC(=O)C12)c1ccc(I)cc1 (stereo not given),51.2% (inactive)
21,CC1(C)C2CCC(O)(C(=O)O)C1C2 (stereo not given),106% (inactive)
22,Oc1ccc(Cl)cc1CNc1nc2ccccc2[nH]1,102% (inactive)
23,CC(=O)N1N=C(c2cccc(-n3cccc3)c2)CC1c1cccc(F)c1 (stereo not given),90.4% (inactive)
24,CC1(C)CCC(S(=O)(=O)c2ccc3c(c2)/C(=N\O)c2cc(S(=O)(=O)N4CCN(c5ccc(F)cc5O)CC4)ccc2-3)CC1,-82.5% (active)
25,Cn1c(C(=O)c2cccc3ccccc23)nc2ccccc21,-1.13% (active)
26,CC(C)(C)n1cc(-c2ccnc(NCCCNS(=O)(=O)c3cccc(F)c3)n2)c(-c2ccc(Cl)c(O)c2)n1,104% (inactive)
27,N#Cc1nc(-c2ccccc2)oc1S(=O)(=O)N1CCCCC1,21.8% (inactive)

row,Compound,growth
1,COc1ccc(C2Nc3nc(SC)nc(N)c3N=C3c4ccccc4CCC32)cc1 (stereo not given),102% (inactive)
2,C/C(=C\CCc1ccsc1)CC/C=C(\C)CCCN1CCSCC1,50.1% (inactive)
3,COc1cc2nc(-c3ccc(C#N)cc3)[nH]c(=O)c2cc1OC,113% (inactive)
4,COc1cc2ncnc(Nc3ccc(Oc4ccnc(C)c4)c(C)c3)c2cc1NC(=O)CC1CCSS1 (stereo not given),-67% (active)
5,CCN(CC)CCOc1ccc2c(-c3ccccc3)c(-c3ccc(OC)cc3)c(=O)oc2c1,44.5% (inactive)
6,Cc1ccc(-c2cc3c(SCC(=O)Nc4cc(C(F)(F)F)ccc4Cl)nccn3n2)cc1,-19.3% (active)
7,COc1ccc(C2[C@@H](Cl)C(=O)N2c2cc(OC)c(OC)c(OC)c2)cc1Cl (stereo not given in full),2.32% (active)
8,O=C(O)CCCCCCCCCCN1C(=O)/C(=C2/C(=O)N(CC(=O)O)c3ccc(Br)cc32)SC1=S,102% (inactive)
9,CC1=CC[C@@H]2C(C)(C)C(=O)CC[C@@]2(C)[C@@H]1COc1ccc2ccc(=O)oc2c1,43.1% (inactive)
10,CC1(C)CC[C@]2(CO)CC[C@]3(C)C(=CC[C@@H]4[C@@]5(C)CCNCC(C)(C)[C@@H]5CC[C@]43C)[C@@H]2C1,-33.1% (active)
11,Clc1nc2ccccc2cc1Cn1nnc(Cc2ccccc2)n1,11.1% (inactive)
12,O=c1[nH]ccc2nc(N3CCC(O)CC3)nc(Nc3cccc(C(F)(F)F)c3)c12,14.5% (inactive)
13,CC(C)(C)NC(C1=CC(C)(C)c2ccccc2C1=O)c1ccccc1 (stereo not given),-100% (active)
14,COc1cc(-n2cc(-c3cc(O)c(C/C=C(\C)CCC=C(C)C)c(O)c3)nn2)cc2c1O[C@]1(C)CC[C@@H](O)C(C)(C)[C@H]1C2,-14.6% (active)
15,O=c1sn(-c2cccc3ccccc23)c(=O)n1Cc1ccccc1,106% (inactive)
16,CN1CCCN(C(c2ccccc2)c2ccc(Cl)cc2)CC1 (stereo not given),83.1% (inactive)
17,COC(=O)C1Cc2ccccc2CN1C(=O)c1ccc2c(c1)Cc1ccccc1-2 (stereo not given),14.5% [50 µM] (inactive)
18,O=C(N/N=C/c1ccccc1O)c1ccccc1Nc1ccnc(C(F)(F)F)c1,-18.4% (active)
19,COc1cc(Cn2cc3c(c2)-c2onc(CN4CCOCC4)c2CC3)cc(OC)c1OC,81.5% (inactive)
20,COc1ccc(C2OC(N)=C(O)C2=O)cc1OC (stereo not given),109% (inactive)
21,CC(=O)n1nc(C(=O)OC(C)C)c2cc(C)c(C)cc21,92.9% (inactive)
22,O=C(CCCCCCN1CC(=O)N2[C@H](c3cc(Br)cs3)c3[nH]c4ccccc4c3C[C@H]2C1=O)NO,44.7% (inactive)
23,CC(=O)Nc1ccc(CC[C@H]2CCC/C=C/[C@@H]3C[C@H](O)C[C@H]3[C@H](O)/C=C/C(=O)O2)cc1,-23.5% (active)
24,COc1ccc(-c2ncnc3c2ncn3C/C=C/CCl)cc1,-3.89% (active) and 61.5% (inactive)
25,Oc1ccc(CSc2nnc(-c3ccc(Br)cc3)n2-c2ccccc2)c2cccnc12,36.1% (inactive)
26,CCCCCn1sc(=O)n(Cc2ccc(CNC(=O)OCc3ccc4c(Cl)cc(Cl)c(O)c4n3)cc2)c1=O,59.8% (inactive)
